Sampled rows, rich in hits. Any-hit rate of the full collection: about 4.6%.
TIM10 inh: growth inhibitors of TIM10 yeast strain; S. cerevisiae TIM10 strain growth, BacTiter-Glo luminescence, 24 h; inhibition, % at 10 µM; 1.4% of 330,000 active;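 active = inhibition of 40% or more at the single tested concentration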;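 also: wild-type TIM10 isogenic control strain grown at permissive 25 °C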
NLRP3 yeast inh: inhibitors of NALP3 inflammasome in yeast. Yeast reconstituted NLRP3/ASC/caspase-1, beta-gal luminescence, 24 h. inhibition, % at 10 µM. 0.39% of 330,000 active. AID 2825;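 active = inhibition of 50% or more; inactive = inhibition below 50%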;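 also: plate controls were induced DMSO wells for no effect and uninduced yeast grown without galactose for full effect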
tim23-1 inh: inhibits growth of tim23-1 mutant yeast; 1.3% of 330,000 active; inhibition, % at 20 µM; S. cerevisiae tim23-1 growth, BacTiter-Glo luminescence, 24 h;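 active = growth inhibition of the mutant yeast at or above 50%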;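 also: temperature-sensitive mutant grown at 25 °C; plate controls were DMSO-treated mutant yeast for no effect and medium wells lacking yeast for full effect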
PfHsp90 yeast 2: growth inhibition of yeast expressing Plasmodium Hsp90; S. cerevisiae expressing PfHsp90, BacTiter-Glo ATP, 48 h; yeast lacking PDR1 and PDR3 efflux regulators; 0.32% of 310,000 active; inhibition, % at 9.4 µM;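 active = every replicate shows inhibition above about 80%, whatever the replicate mean, limit read from the data; inconclusive = mean inhibition reaches the set limit but some replicate falls short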;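 also: 0% = DMSO neutral controls and 100% = 20 µM radicicol positive controls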
tim10-1 inh: tim10-1 yeast growth inhibition. S. cerevisiae tim10-1 ts strain growth, BacTiter-Glo, 24 h. inhibition, % at 20 µM. 2.2% of 330,000 active. AID 463190;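 active = inhibition of at least 40%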;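 also: mutant grown at 25 °C; 0% = DMSO wells with yeast and 100% = wells holding no yeast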
SKKanGAS inh: SKKanGAS growth inhibition; 1.3% of 300,000 active; AID 1662; S. pyogenes SKKanGAS, kanamycin growth, BacTiter-Glo, 6 h; inhibition, % at 7.5 µM;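 active = mean replicate score, as percent of positive control median, at least 50; inconclusive = mean below 50 but one replicate at or above 50; inactive = mean and every replicate below 50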;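 also: strain carries kanamycin resistance gene driven by streptokinase promoter and grows in 40 µg/ml kanamycin; loss of luminescence reflects streptokinase promoter inhibition or plain growth inhibition; 0% = median of DMSO wells and 100% = positive control at its reference dose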
tim10 confirm: confirmation of TIM10 yeast growth inhibitors. shares compounds with TIM10 inh. S. cerevisiae tim10 strain growth, BacTiter-Glo luminescence, 24 h. inhibition, % at 10 µM. 63% of 4,600 active. AID 463215;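 active = inhibition of yeast growth at or above a set limit in either of two replicates at 10 µM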;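 also: this counterscreen used the strain with wild-type TIM10; 0% = yeast with DMSO and 100% = medium wells lacking yeast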
Starred values were filed as active, the others as inactive; ? = inconclusive; · = no result shown.

SMILES | TIM10 inh | NLRP3 yeast inh | tim23-1 inh | PfHsp90 yeast 2 | tim10-1 inh | SKKanGAS inh | tim10 confirm
Oc1[nH]c2ccccc2c1N=Nc1ccc(C(F)(F)F)cn1 | 53* | 37 | 25 | 11 | 26 | -8 | 29
COc1ccc(OCCOC(=O)c2cccs2)cc1 | -10 | 31 | -7 | · | 9 | -21 | ·
CCc1nnc(NC(=O)c2ccc(C)o2)s1 | -4 | -5 | -3 | -19 | -17 | 4 | ·
CSc1ccc(OCC(=O)Nc2ccc(N3CCOCC3)c(Cl)c2)cc1 | 3 | 32 | -5 | 5 | -1 | -3 | ·
COc1cccc(CNC(=O)c2cc(S(=O)(=O)N3CCCC3)cn2C)c1 | 7 | -2 | 1 | -11 | 3 | 0 | ·
COc1ccc(N2C(N)=NC(N)=NC23CCCC3)cc1 | -10 | 8 | 1 | -7 | -4 | -3 | ·
Nc1nc2ccccc2n1/N=C/c1ccc(Br)cc1 | 44* | 18 | 36 | 3 | 19 | 10 | 30
CCOC(=O)OC(C)OC(=O)[C@@H]1N2C(=O)[C@@H](NC(=O)[C@H](N)c3ccccc3)[C@H]2SC1(C)C (stereo not given in full) | 7 | 11 | -8 | -14 | 9 | · | ·
Clc1ccc(-n2cc(COCc3ccccc3)nn2)cc1 | -3 | 25 | 5 | -10 | 0 | 3 | ·
CCOC(=O)CCCNC(=O)CSc1nc2ccc(OCC)cc2[nH]1 | 3 | 11 | 10 | -2 | 9 | 0 | ·
Cc1ccc2cc3cc(C(=O)NCCCN4CC(C)CC(C)C4)oc3nc2c1 (stereo not given) | 61* | -11 | 26 | -29 | 25 | 2 | 27
Cc1ccc(-n2cc3c(-c4cccc(Br)c4)nnc(C)c3n2)cc1 | 44* | 25 | 41 | 5 | 35 | 64* | 31*
Cc1ccc(C)c(C(=O)COC(=O)CCN2C(=O)C3C4CCC(C4)C3C2=O)c1 (stereo not given) | -6 | 21 | 20 | -9 | 6 | 0 | ·
Cc1ccc(NC(=O)CN2C(=O)c3ccccc3C2=O)c(C)c1 | 97* | 20 | -13 | -16 | -25 | -4 | 1
CC(=O)c1cc2c(cc1N/C(=N/S(=O)(=O)c1ccc(C)cc1)c1ccccc1)OCO2 | 43* | 15 | 30 | 25 | 26 | -7 | 2
CN(C)c1nc(Nc2ccc(F)cc2)nc(Oc2ccc(F)cc2)n1 | -20 | 26 | 22 | 16 | 0 | 16 | ·
c1ccc(-c2csc(Nc3ccc4c(c3)OCCO4)n2)cc1 | 41* | 23 | 32 | -13 | 37 | -1 | 5
CC1CCN(C(=O)c2ccccc2NS(=O)(=O)c2ccccc2)CC1 | 19 | 0 | 33 | -7 | 25 | -3 | ·
COc1cccc(-c2csc(N3CCN(C(=O)NC45CC6CC(CC(C6)C4)C5)CC3)n2)c1 | 42* | 15 | 24 | -26 | 34 | 33 | 25
Cc1oc2c(O)c(O)ccc2c(=O)c1-c1cnn(-c2ccccc2)c1 | 17 | -1 | 1 | · | 27 | 2 | ·
Cc1nc(S/C(C(=O)O)=C2/C(=O)Nc3ccccc32)n[nH]1 | 41* | 23 | 41 | 19 | 32 | -13 | 38*
COc1ccccc1CNC(=S)NCCc1ccccc1 | 41* | 12 | 18 | 19 | 36 | 4 | 17
O=C(COC(=O)c1ccc([N+](=O)[O-])o1)Nc1ccc(F)cc1 | -106 | 9 | 15 | -22 | -139 | · | ·
Cc1cc(=O)oc2cc(OCC(O)Cn3ccnc3)ccc12 (stereo not given) | 3 | -4 | 15 | 18 | 3 | 9 | ·
O=C(Nc1ccncc1)Nc1cccc(Cl)c1Cl | -76 | 14 | -18 | -2 | -12 | 16 | ·
SMILES | TIM10 inh | NLRP3 yeast inh | tim23-1 inh | PfHsp90 yeast 2 | tim10-1 inh | SKKanGAS inh | tim10 confirm
COC(=O)c1ccc(N2CCN(C)CC2)c(NC(=O)c2cccnc2)c1 | 3 | 7 | 2 | -19 | 4 | -2 | ·
O=C(Nc1nc(-c2ccccc2)cs1)c1cccc([N+](=O)[O-])c1 | -8 | 10 | -13 | · | -4 | 19 | ·
CC(C)COc1cc(=O)[nH]c(SCC(C)C)n1 | 45* | -40 | 9 | 8 | 36 | 0 | 39*
CS(=O)(=O)c1nc(-c2ccccc2)cc(C(F)(F)F)n1 | 45* | 41 | -24 | -5 | 17 | -23 | -30
COc1ccc(Nc2nc(Cl)c(C=O)s2)cc1 | 46* | 11 | 44 | · | 29 | 2 | 18
Cc1ccccc1C(N)c1ccncc1 (stereo not given) | 81* | 1 | -8 | -15 | -7 | 5 | 3
Cc1ccc(N(C(=O)c2snc(C(N)=O)c2N)C(C(=O)NC2CCCC2)c2ccc(C)o2)cc1 (stereo not given) | 23 | 20 | 23 | -31 | -5 | 4 | ·
CC1=C(C)/C(=N\OC(=O)/C=C/c2ccccc2)C=CC1=O | 6 | 5 | 21 | 13 | 27 | 3 | ·
Brc1csc2ncccc12 | 10 | 17 | -7 | 4 | -2 | -9 | ·
COc1ccc(CCNC(=S)NC(=O)c2ccccc2)cc1C | 45* | 16 | 31 | -10 | 23 | 7 | 50*
C=CCNC(=S)N/N=C/c1ccc(-c2cc(Cl)ccc2Cl)o1 | -6 | 8 | -23 | -8 | 6 | -9 | ·
CCOC(=O)c1sc(Nc2nc3c(OC)cccc3s2)nc1C | 22 | 2 | 20 | -53 | 27 | 11 | ·
CCCOc1ccc(CC(=O)NNC(=S)Nc2ccccc2)cc1Br | 46* | 20 | 42 | 19 | 31 | -7 | 27*
CCc1ccccc1NC(=S)NCC1CCN(c2ccc(OC)cc2)C1 (stereo not given) | 40* | 13 | 48 | 7 | -4 | 0 | 53*
CN(C1CCCCC1)S(=O)(=O)c1ccc(NC(=S)NC(=O)c2cccs2)cc1 | 51* | 14 | 38 | 43 | 33 | 5 | 36*
COc1ccccc1N1CCN(c2cc(N3CCCC3)nc(C)n2)CC1 | 7 | 12 | 20 | 14 | 15 | 3 | ·
O=C(NCC1CCCO1)c1cc2ccccc2oc1=O (stereo not given) | 95* | -15 | 6 | -7 | 6 | 5 | -6
O=C(Cc1ccccc1)N/N=C/c1cc(Br)cc(Cl)c1O | 45* | 24 | 38 | 9 | 39 | 97* | 51*

Screening results from PubChem BioAssay.
